Laboratory results: PubChem BioAssay (Tox21)
Results filed as inconclusive are left out. The source made the active and inactive calls. Unless noted, the call rests on the fitted dose curve.

Tests used:
[1] = Nuclear factor erythroid 2-related factor 2/antioxidant responsive element (Nrf2/ARE) small molecule agonists: qHTS cell viability counter screen in human keratinocytes (AID 1919968; active means well fitted curve in the direction sought with a large enough effect in the repeat runs; an effect the other way counts as inactive or inconclusive; further: nearly all actives have a fitted effect of over 55% in size)
Procedure, shortened: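 KeratinoSens HaCaT cells, 1,500/well, preincubated 5 h, then exposed to compounds in DMSO for 23 h at 37 C/5% CO2. Viability read as CellTiter-Fluor fluorescence after 1 h, in the same wells as the ARE-luciferase read.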

[2] = Nuclear factor erythroid 2-related factor 2/antioxidant responsive element (Nrf2/ARE) small molecule agonists: luciferase reporter gene qHTS assay in human keratinocytes (AID 1919969); further: nearly all actives have a fitted effect of over 35% in size
[3] = target: Gonadotropin-releasing hormone receptor (Homo sapiens) (UniProt P30968); assay: Human gonadotropin-releasing hormone receptor (GnRHR) small molecule agonists, calcium flux assay in GnRHR-HEK293 cells (AID 1920063); further: nearly all actives have a fitted effect of over 35% in size
Sequence of Gonadotropin-releasing hormone receptor (Homo sapiens) (P30968 whole entry, looked up): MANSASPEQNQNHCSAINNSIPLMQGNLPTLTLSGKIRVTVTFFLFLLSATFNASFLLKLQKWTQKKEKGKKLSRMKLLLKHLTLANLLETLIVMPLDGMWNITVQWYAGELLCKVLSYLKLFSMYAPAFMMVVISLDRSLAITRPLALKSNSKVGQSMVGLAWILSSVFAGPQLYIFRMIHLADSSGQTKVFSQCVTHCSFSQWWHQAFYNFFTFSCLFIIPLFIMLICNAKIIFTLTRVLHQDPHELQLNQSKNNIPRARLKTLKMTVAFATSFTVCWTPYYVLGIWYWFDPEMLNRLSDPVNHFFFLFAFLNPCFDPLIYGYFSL
Procedure, shortened: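 HEK293 cells stably expressing human GnRHR were dye-loaded for 1 h at 37 C. Compound was added in agonist mode and fluorescence (Ex/Em 480/540) recorded kinetically for 3 min. Fifteen concentrations, triplicates.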

[4] = target: KiSS-1 receptor (Homo sapiens) (UniProt Q969F8); assay: Human kisspeptin (KISS1R) small molecule agonists, calcium flux assay in KISS1R-HEK293 cells (AID 1920064; active means well fitted curve in the direction sought with a large enough effect in the repeat runs; an effect the other way counts as inactive or inconclusive)
Sequence of KiSS-1 receptor (Homo sapiens) (Q969F8 whole entry, looked up): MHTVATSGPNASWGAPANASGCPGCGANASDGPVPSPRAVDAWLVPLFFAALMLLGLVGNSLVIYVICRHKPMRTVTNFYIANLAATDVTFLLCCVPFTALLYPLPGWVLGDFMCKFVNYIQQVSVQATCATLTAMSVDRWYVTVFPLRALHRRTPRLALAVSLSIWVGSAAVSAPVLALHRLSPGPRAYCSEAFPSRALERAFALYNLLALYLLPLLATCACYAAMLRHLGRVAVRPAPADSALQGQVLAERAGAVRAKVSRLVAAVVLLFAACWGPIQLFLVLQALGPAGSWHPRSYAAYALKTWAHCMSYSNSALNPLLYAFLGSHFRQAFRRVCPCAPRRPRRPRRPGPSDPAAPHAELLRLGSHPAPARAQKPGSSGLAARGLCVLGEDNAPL
Procedure, shortened: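 HEK293 cells stably expressing human KISS1R were loaded with calcium dye for 1 h at 37 C, then given compound; fluorescence (Ex/Em 480/540) was read kinetically for 3 min. Fifteen concentrations, triplicate.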

[5] = G protein-coupled receptor (GPCR) small molecule agonists, calcium flux assay: HEK293 wild type cell line counter screen (AID 1920065)
Procedure, shortened: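 Wild-type HEK293 cells plated 18 h, loaded with calcium dye 1 h at 37 C, then compounds added in agonist mode (ATP as positive control). Kinetic fluorescence Ex/Em 480/540 recorded 3 min at 1 sec intervals; 15 concentrations, triplicate.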

[6] = p53 small molecule agonists, cell-based qHTS assay with human liver microsomes (AID 1963577);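 further: p53 response element beta-lactamase reporter cells with liver microsomes plus NADPH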
Procedure, shortened: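 With metabolic activation: human liver microsomes (0.5 mg/mL final) plus NADPH (0.5 mg/mL final) added alongside compounds to p53RE-bla cells; 16 h 37 C exposure; beta-lactamase read by LiveBLAzer fluorescence.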

[7] = p53 small molecule agonists, cell-based qHTS assay with rat liver microsomes (AID 1963578)
Procedure, shortened: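 Metabolic activation by rat liver microsomes and NADPH, each 0.5 mg/mL final, added right after compounds to p53RE-bla reporter cells (4,000/well, plated 5 h earlier). 16 h at 37 C, then LiveBLAzer substrate for 2 h at room temperature in the dark; fluorescence read-out.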

[8] = p53 small molecule agonists, cell-based qHTS assay with human liver microsomes: qHTS cell viability counter screen (AID 1963579); further: nearly all actives have a fitted effect of over 45% in size
Procedure, shortened: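 Metabolic activation used human liver microsomes and NADPH, both 0.5 mg/mL final, over 16 hours at 37 C on p53RE-bla cells (4,000/well). Cytotoxicity measured by CellTiter-Glo luminescence, 30 min at room temperature.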

[9] = p53 small molecule agonists, cell-based qHTS assay with rat liver microsomes: qHTS cell viability counter screen (AID 1963580); further: nearly all actives have a fitted effect of over 45% in size
Procedure, shortened: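 HCT-116 p53RE-bla, 4,000 cells/well, 5 h pre-incubation; cpd + rat liver microsomes 0.5 mg/mL + NADPH 0.5 mg/mL (final); 16 h, 37 C; CellTiter-Glo, 30 min RT; luminescence.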

[10] = p53 small molecule agonists, cell-based qHTS assay: qHTS cell viability counter screen (AID 1963581); further: nearly all actives have a fitted effect of over 45% in size
Procedure, shortened: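 p53RE-bla HCT-116 cells, compounds added 5 h after plating and incubated 16 h at 37 C. Cytotoxicity measured in the same wells as intracellular ATP by CellTiter-Glo luminescence after 30 min at room temperature.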

[11] = p53 small molecule agonists, cell-based qHTS assay (AID 1963582; active means well fitted activation curve with a large enough effect in the signal ratio in the repeat runs, not every such curve was filed as active; the % refers to the signal ratio)
Procedure, shortened: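 p53RE-bla reporter cells, compounds added in DMSO after 5 h plating, incubated 16 h at 37 C. Beta-lactamase read via 2 h room-temperature LiveBLAzer B/G FRET substrate, fluorescence intensity.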

[12] = target: 5-hydroxytryptamine receptor 2A (Homo sapiens) (UniProt P28223); assay: 5-hydroxytryptamine receptor 2A (HTR2A) small molecule agonists, cell-based qHTS assay (AID 1963587); further: nearly all actives have a fitted effect of over 30% in size; further: potency means the concentration at half of the fitted maximal effect
Sequence of 5-hydroxytryptamine receptor 2A (Homo sapiens) (P28223 whole entry, looked up): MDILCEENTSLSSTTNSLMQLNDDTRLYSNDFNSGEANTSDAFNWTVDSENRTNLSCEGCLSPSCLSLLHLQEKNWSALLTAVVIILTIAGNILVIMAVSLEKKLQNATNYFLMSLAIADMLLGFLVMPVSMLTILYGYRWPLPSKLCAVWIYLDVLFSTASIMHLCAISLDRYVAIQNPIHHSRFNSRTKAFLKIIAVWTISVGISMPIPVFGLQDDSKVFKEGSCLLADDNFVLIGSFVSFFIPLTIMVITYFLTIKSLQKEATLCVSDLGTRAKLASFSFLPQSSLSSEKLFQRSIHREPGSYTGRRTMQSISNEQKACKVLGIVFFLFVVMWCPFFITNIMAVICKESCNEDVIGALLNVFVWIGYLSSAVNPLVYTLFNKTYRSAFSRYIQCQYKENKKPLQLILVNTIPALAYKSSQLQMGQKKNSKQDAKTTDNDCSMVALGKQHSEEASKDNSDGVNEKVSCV
Procedure, shortened: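 Kinetic calcium-flux fluorescence (2 min, 1 sec intervals) after compound addition in agonist mode. HTR2A-CHO cells were cultured 18 h, then dye-loaded 1 h at 37 C.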

[13] = target: Muscarinic acetylcholine receptor M1 (Homo sapiens) (UniProt P11229); assay: Cholinergic receptor muscarinic 1 (CHRM1) small molecule antagonists, cell-based qHTS assay (AID 1963588); further: nearly all actives have a fitted effect of over 40% in size
Sequence of Muscarinic acetylcholine receptor M1 (Homo sapiens) (P11229 whole entry, looked up): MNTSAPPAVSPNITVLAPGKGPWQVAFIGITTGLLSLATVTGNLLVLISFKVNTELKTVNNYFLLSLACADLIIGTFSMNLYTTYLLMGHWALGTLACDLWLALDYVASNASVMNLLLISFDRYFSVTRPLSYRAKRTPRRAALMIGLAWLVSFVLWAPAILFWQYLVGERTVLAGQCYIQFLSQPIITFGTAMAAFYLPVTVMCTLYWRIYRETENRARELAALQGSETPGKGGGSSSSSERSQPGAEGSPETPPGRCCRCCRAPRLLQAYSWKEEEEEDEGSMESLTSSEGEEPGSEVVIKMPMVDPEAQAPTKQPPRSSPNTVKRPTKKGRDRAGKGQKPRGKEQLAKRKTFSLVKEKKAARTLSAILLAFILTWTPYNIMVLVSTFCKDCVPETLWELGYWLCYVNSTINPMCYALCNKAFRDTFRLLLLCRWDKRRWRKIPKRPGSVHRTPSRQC
Procedure, shortened: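 CHRM1-CHO calcium-flux assay, antagonist mode. Cells were seeded 18 h, dye-loaded 1 h at 37 C and given compound for 5 min at RT, then acetylcholine was added at 50nM. FDSS fluorescence was read 3 min; 15 concentrations, three runs.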

[14] = target: Muscarinic acetylcholine receptor M1 (Homo sapiens) (UniProt P11229); assay: Cholinergic receptor muscarinic 1 (CHRM1) small molecule agonists, cell-based qHTS assay (AID 1963589); further: nearly all actives have a fitted effect of over 35% in size
Procedure, shortened: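 CHO cells stably expressing human CHRM1 were loaded with calcium dye for 1 h at 37 C, then compound was added in agonist mode. Intracellular calcium fluorescence was followed kinetically at 1 s intervals. Fifteen concentrations were tested in three independent runs.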

[15] = cAMP Responsive Elements (CRE) small molecule agonists, cell-based qHTS assay (AID 1963590)
Procedure, shortened: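 CRE-bla HEK 293T cells, 2,000/well in DMEM with 10% dialyzed FBS and 25 mM HEPES, pre-incubated 18 h at 37 C, then exposed to compound 3 h at 37 C. Beta-lactamase reporter read with LiveBLAzer B/G FRET substrate after 2 h at room temperature.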

[16] = cAMP Responsive Elements (CRE) small molecule antagonists, cell-based qHTS assay (AID 1963591; active means well fitted inhibition curve with a large enough effect in the signal ratio in the repeat runs, not every such curve was filed as active; the % refers to the signal ratio)
Procedure, shortened: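 CRE-bla HEK293T cells plated 18 h, then given compound plus NKH477 at 0.25 uM final for 3 h at 37C. Beta-lactamase reporter read with LiveBLAzer B/G FRET substrate after 2 h at room temperature.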

[17] = target: Beta-2 adrenergic receptor (Homo sapiens) (UniProt P07550); assay: Adrenergic beta2 receptor (ADRB2) small molecule antagonists, cell-based qHTS assay (AID 1963592); further: series mostly up to about 92 µM; nearly all actives have a fitted effect of over 50% in size
Sequence of Beta-2 adrenergic receptor (Homo sapiens) (P07550 whole entry, looked up): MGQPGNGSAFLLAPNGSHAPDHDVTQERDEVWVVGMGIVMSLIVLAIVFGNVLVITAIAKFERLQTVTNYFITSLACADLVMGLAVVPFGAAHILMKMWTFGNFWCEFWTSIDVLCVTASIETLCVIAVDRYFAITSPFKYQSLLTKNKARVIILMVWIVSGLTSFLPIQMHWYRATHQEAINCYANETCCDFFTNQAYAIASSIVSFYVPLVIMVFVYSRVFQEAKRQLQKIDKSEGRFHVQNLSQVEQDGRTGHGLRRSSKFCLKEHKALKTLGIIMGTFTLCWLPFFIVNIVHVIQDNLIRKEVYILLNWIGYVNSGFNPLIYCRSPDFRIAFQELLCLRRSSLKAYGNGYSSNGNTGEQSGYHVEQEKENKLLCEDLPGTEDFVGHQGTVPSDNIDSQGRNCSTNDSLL
Procedure, shortened: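 Cells (CHO, stable ADRB2 overexpression) incubated 18-20hr at 37C; compounds added from DMSO; agonist mix (1nM isoproterenol, 100uM IBMX, 25uM Ro-20-1724) added; 0.5hr RT; d2-cAMP and anti-cAMP-cryptate added; 1hr RT; 665/615 nm read.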

[18] = target: D(2) dopamine receptor (Homo sapiens) (UniProt P14416); assay: Dopamine D2 receptor (DRD2) small molecule agonists, cell-based qHTS assay (AID 1963594); further: nearly all actives have a fitted effect of over 35% in size
Sequence of D(2) dopamine receptor (Homo sapiens) (P14416 whole entry, looked up): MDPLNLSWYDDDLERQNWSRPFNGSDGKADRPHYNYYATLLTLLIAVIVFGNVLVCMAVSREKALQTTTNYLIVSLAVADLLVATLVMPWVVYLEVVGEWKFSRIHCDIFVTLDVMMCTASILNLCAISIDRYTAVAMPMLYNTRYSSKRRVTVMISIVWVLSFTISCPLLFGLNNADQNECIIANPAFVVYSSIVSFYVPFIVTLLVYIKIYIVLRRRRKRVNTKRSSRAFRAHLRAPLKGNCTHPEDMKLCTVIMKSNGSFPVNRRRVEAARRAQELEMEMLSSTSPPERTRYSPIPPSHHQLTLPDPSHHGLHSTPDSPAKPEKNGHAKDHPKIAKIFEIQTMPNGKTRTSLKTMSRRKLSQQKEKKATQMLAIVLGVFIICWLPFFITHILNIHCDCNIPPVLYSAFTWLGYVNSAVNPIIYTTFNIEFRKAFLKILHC
Procedure, shortened: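 cAMP accumulation in DRD2-HEK293 cells measured by HTRF after 1 h detection; compounds added 10 min before NKH477 (200nM […]) forskolin-analogue stimulation, 30 min at room temperature, with Ro20-1724 present at 0.1 mM final.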

[19] = target: D(2) dopamine receptor (Homo sapiens) (UniProt P14416); assay: Dopamine D2 receptor (DRD2) small molecule antagonists, cell-based qHTS assay (AID 1963595; active means well fitted inhibition curve with a large enough effect in the signal ratio in the repeat runs, with a control signal flat; the % refers to the signal ratio)
Procedure, shortened: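 Antagonist mode in DRD2-HEK293 cells: after compound addition with 0.1 mM Ro20-1724, cells received quinpirole (12 nM) and NKH477 (200 nM) for 30 min at room temperature; HTRF cAMP read after 1 h detection.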
On the % scale 0 is the no-effect control and ±100 the full control effect.

Cc1cc2c(cc1S(N)(=O)=O)S(=O)(=O)CCC2
inactive: Potency [1] | Potency [2] | Potency [3] | outcome [4] | outcome [5] | Potency [6] | Potency [7] | Potency [8] | Potency [9] | Potency [10] | Potency [11] | Potency [12] | Potency [13] | Potency [14] | Potency [15] | Potency [16] | Potency [17] | Potency [18] | Potency [19]

CN(C)CCN1CCOCC1
inactive: Potency [1] | Potency [2] | Potency [3] | outcome [4] | outcome [5] | Potency [6] | Potency [7] | Potency [8] | Potency [9] | Potency [10] | Potency [11] | Potency [12] | Potency [13] | Potency [14] | Potency [15] | Potency [16] | Potency [17] | Potency [18] | Potency [19]

CN=C(N)NC(=O)Nc1c(C)cccc1C
active: Potency [12] 6.74 µM
inactive: Potency [1] | Potency [2] | Potency [3] | outcome [4] | outcome [5] | Potency [6] | Potency [7] | Potency [8] | Potency [9] | Potency [10] | Potency [11] | Potency [13] | Potency [14] | Potency [15] | Potency [16] | Potency [17] | Potency [18] | Potency [19]

O=C(CCOCCOCCOCCOCCC(=O)Nc1c(I)cc(I)c(C(=O)O)c1I)Nc1c(I)cc(I)c(C(=O)O)c1I
inactive: Potency [1] | Potency [2] | Potency [3] | outcome [4] | outcome [5] | Potency [6] | Potency [7] | Potency [8] | Potency [9] | Potency [10] | Potency [11] | Potency [12] | Potency [13] | Potency [14] | Potency [15] | Potency [16] | Potency [17] | Potency [18] | Potency [19]

Nc1c2c(nc3c1CCC3)CCCC2
inactive: Potency [1] | Potency [2] | Potency [3] | outcome [4] | outcome [5] | Potency [6] | Potency [7] | Potency [8] | Potency [9] | Potency [10] | Potency [11] | Potency [12] | Potency [13] | Potency [14] | Potency [15] | Potency [16] | Potency [17] | Potency [18] | Potency [19]

C/C(=C(\CCOP(=O)(O)O)SC(=O)c1ccccc1)N(C=O)Cc1cnc(C)nc1N
inactive: activity change, negative = cytotoxicity [1] -6.37% [at 8.39 µM] | activity, positive = activation [2] -0.129% [at 8.39 µM] | activity change [3] -0.163% [at 5.22 µM, stronger effect = higher value] | activation [4] -0.956% [at 6.97 µM] | activation [5] -0.0907% [at 5.23 µM] | activation [6] -1.03% [at 5.99 µM] | activation [7] -4.95% [at 5.99 µM] | activity change, negative = cytotoxicity [8] 1.21% [at 5.99 µM] | activity change, negative = cytotoxicity [9] 1.33% [at 5.99 µM] | activity change, negative = cytotoxicity [10] 10.8% [at 5.99 µM] | activation [11] 1.46% [at 5.99 µM] | activation [12] -0.64% [at 7.02 µM] | activity, negative = inhibition [13] 1.74% [at 5.58 µM] | activation [14] -0.572% [at 6.97 µM] | activation [15] 1.28% [at 8.39 µM] | activity change, negative = inhibition [16] 1.78% [at 8.39 µM] | activity change, negative = inhibition [17] 2.25% [at 8.39 µM] | activation [18] 3.76% [at 8.39 µM] | activity change, negative = inhibition [19] 2.34% [at 8.38 µM]

NC(=O)c1cn(Cc2c(F)cccc2F)nn1
inactive: Potency [1] | Potency [2] | Potency [3] | outcome [4] | outcome [5] | Potency [6] | Potency [7] | Potency [8] | Potency [9] | Potency [10] | Potency [11] | Potency [12] | Potency [13] | Potency [14] | Potency [15] | Potency [16] | Potency [17] | Potency [18] | Potency [19]
